Screens: PubChem, National Center for Advancing Translational Sciences (NCATS)
Most compounds without a hit are left out; they make up all but 6.6% or so of the library.
HT1080 IDH1KD tx: toxicity to HT-1080 IDH1 knockdown cells (counter line) | HT-1080 IDH1 knockdown viability, ATP luminescence, 48 h | Potency, µM (titrated, usually from 46.1 µM), for the others: at the top dose activity, negative = toxicity, usual class: cytotoxic | actives 2% (n = 360,000);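 also: 0% = DMSO wells and -100% = cell-free medium wells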
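Luminescent ATP read-out (CellTiter-Glo, 10 min at room temperature) after 48 h compound exposure at 37 °C gave viability of IDH1-knockdown HT-1080 cells. Activity was normalised to DMSO and cell-free wells, then fitted as concentration-response curves.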
HepG2 tox: kills HepG2 cells in TGF-b inhibitor counter-screen; Potency, µM (series often up to 46.1 µM), for inactives: at the top dose activity change, negative = cytotoxicity, most hits filed as cytotoxic; HepG2 CAGA-GFP viability, ATP luminescence, 18 h; AID 588856; actives 0.76% (n = 410,000)
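HepG2 CAGA-GFP cells (1000/well, DMEM with 1% FBS) received compound, then TGF-beta at 500 pg/mL final, and were incubated 18 hours at 37 degrees C. Viability was read by CellTiter-Glo luminescence. Media-only wells were set as complete cell-killing and DMSO as no toxicity.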
KB-3-1 tox: kills parental KB-3-1 adenocarcinoma cells. KB-3-1 viability, CellTiter-Glo ATP luminescence, 72 h. Potency, µM (series often up to 46.1 µM), most hits filed as cytotoxic. actives 1.4% (n = 400,000). AID 1347075; also: % is scaled to controls: 0 for no effect and ±100 for the full control effect; nearly all actives have a fitted effect of over 60% in size
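Here the drug-naive KB-3-1 line serves as comparator for MDR sub-line selectivity; cells received compound titrations, 72 h at 37 °C, then CellTiter-Glo readout.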
KB-V1 cytotox: kills drug-selected multidrug resistant KB-V1 cells; KB-V1 MDR cells viability, CellTiter-Glo, 72 h; Potency, µM (titrated, usually from 46.1 µM), actives largely listed as cytotoxic; actives 3.4% (n = 400,000); AID 1347076; also: % is scaled to controls: 0 for no effect and ±100 for the full control effect; nearly all actives have a fitted effect of over 60% in size
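Readout: CellTiter-Glo luminescence, 10 min after addition. Cells: KB-V1 MDR subline, 72 h at 37 degrees C with compound. Analysis: corrected, normalized data fitted to concentration-effect curves.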
HT1080-NT tox: kills 2HG-producing HT-1080-NT fibrosarcoma cells; AID 686970; HT-1080-NT fibrosarcoma viability, CellTiter-Glo ATP luminescence, 48 h; actives 1.6% (n = 360,000); Potency, µM (series often up to 46.1 µM), for the others: at the highest dose activity, negative = less viability, hits mostly cytotoxic;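 also: NT is the 2HG producing partner of a matched IDH1 knockdown line; 0% = DMSO-treated cells and -100% = media-only wells without cells; nearly all actives have a fitted effect of over 55% in size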
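Fibrosarcoma NT cells, 750 per well in 5% FBS RPMI, were exposed to compound for 48 hours. Viability: CellTiter-Glo luminescence.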
TGFb inhibitor: TGF-b pathway inhibition; HepG2 CAGA-GFP TGF-b/SMAD3 reporter, GFP fluorescence, 18 h; TGF-beta stimulated, 500 pg/mL final; Potency, µM (doses to about 46.1 µM), for inactives: top-dose activity, negative = inhibition, usual class: inhibitors; actives 1.2% (n = 410,000); AID 588855; also: % is scaled to controls: 0 for no effect and ±100 for the full control effect; nearly all actives have a fitted effect of over 65% in size
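Cell-based qHTS in HEPG2 carrying a CAGA-GFP Smad reporter; compounds added before 500 pg/mL final TGF-beta, 18 h incubation at 37 degrees C, GFP fluorescence quantified per cell by imaging cytometry.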
* = called active by the depositor; i = inactive; ? = inconclusive; · = not tested or not shown. Calls follow the shape of the dose curve; as a rule, active = well fitted curve in the direction sought with a large enough effect; inconclusive = small, poorly fitted or top-dose-only effect, or another doubt; inactive = no such curve, though single readings can be large; an effect the other way counts as inactive or inconclusive. Potency is read from the fitted curve at half-maximal effect.

SMILES | HT1080 IDH1KD tx | HepG2 tox | KB-3-1 tox | KB-V1 cytotox | HT1080-NT tox | TGFb inhibitor
O=c1[nH]c2ccccc2n1C1CCN(CCCC(c2ccc(F)cc2)c2ccc(F)cc2)CC1 | 18µM* | -18% | ? | 12µM* | 16µM* | -10%
COc1ccc(N/N=C/c2c(O)n(-c3cccc(C)c3)c(=O)[nH]c2=O)cc1 | 12µM* | -26% | ? | i | 12µM* | -20%
COc1ccc(S(=O)(=O)Nc2cc(C(=O)NC3CCCCCC3)ccc2N2CCOCC2)cc1 | ? | -16% | i | i | ? | 5%
Cc1ccc(C2=NC(C)(C)N3C2C3c2ccc([N+](=O)[O-])cc2)cc1 (stereo unspecified) | -1% | -5% | ? | 18µM* | 1% | -16%
NS(=O)(=O)c1ccc(N=Cc2c(O)n(C3CCCCC3)c(=O)n(C3CCCCC3)c2=O)cc1 | ? | -111% | i | i | ? | 16µM*
CSc1cccc(NC(=O)C2CCN(C(=O)c3cnn(-c4ccccc4)c3-n3cccc3)CC2)c1 | · | -20% | ? | i | · | ?
COc1ccc(NC(=O)CN2C(=O)CN=C(c3ccccc3)c3ccccc32)c(OC)c1 | · | -17% | · | · | · | -10%
Cc1nc2cc(C(F)(F)F)ccc2n1C1CCN(Cc2nnnn2Cc2ccc3c(c2)OCO3)CC1 | 29µM* | -37% | ? | 18µM* | 23µM* | ?
CCCCCN1C(=O)c2ccccc2[C@@]2(C(=O)OCC)Cc3cc(Cl)ccc3[C@@H]12 | ? | · | ? | i | ? | ·
CSc1ccc(C(=O)C2CCCN(Cc3cc4ccccc4[nH]3)C2)cc1 (stereo unspecified) | ? | 0% | i | ? | 23µM* | ?
CC(O)C1C=CC=CC(=O)OC2CC3OC4C5OC5(C)C(O)CC4(COC(=O)C(O)C(C)CCO1)C2(C)C31CO1 (stereo unspecified) | · | 4% | 0.21µM* | ? | ? | 0.45µM*
O=C1NCN(c2ccccc2)C12CCN(CCCC(c1ccc(F)cc1)c1ccc(F)cc1)CC2 | 9.2µM* | 10µM* | ? | ? | 8.2µM* | 11µM*
COC(=O)[C@H]1[C@H]2C[C@@H]3c4[nH]c5cc(OC)ccc5c4CCN3C[C@H]2C[C@@H](OC(=O)/C=C/c2cc(OC)c(OC)c(OC)c2)[C@@H]1OC | ? | 5% | i | i | ? | 3%
COc1ccc(OC)c(NP(=O)(Oc2ccc(Cl)cc2)Oc2ccc(Cl)cc2)c1 | 0% | 0% | i | i | 1% | -17%
Cc1nc2c(=O)n(C)c(=O)nc-2n(C)n1 | 1.3µM* | 0.63µM* | 5.2µM* | 6.5µM* | 2.6µM* | 0.63µM*
Nc1c(C(=O)Nc2ccc(OC(F)(F)F)cc2)sc2nc3c(cc12)N1CCC3CC1 | · | -17% | · | · | · | -25%
Cn1nc(C(F)(F)F)c(-c2ccccc2)c1N | 0% | -30% | i | ? | 5% | 0%
CNC(=O)O/N=C/C(C)(C)S(C)=O (stereo unspecified) | · | -5% | i | i | · | -3%
CC1CCC(C(C)C)C(OC(=O)Cn2c(COc3ccccc3)[n+](C)c3ccccc32)C1 (stereo unspecified) | 12µM* | 20µM* | 23µM* | i | 12µM* | 13µM*
CN1CC[C@@]2(C)c3cc(O)ccc3N(C)C2O1 (stereo partly specified) | · | -21% | i | i | · | -21%
Cc1cc(Br)c(NC(=O)CN2CC=C(c3ccccc3)CC2)c(Br)c1 | -5% | -22% | i | i | -7% | -18%
Cc1ccc(-n2nc(C)cc2NC(=O)COc2cc(C)cc3oc(=O)c4c(c23)CCC4)cc1 | -20% | -17% | i | 2.1µM* | -6% | -6%
CC(N)Cc1cn(Cc2ccccc2)c2ccccc12 (stereo unspecified) | ? | -50% | 23µM* | ? | ? | ?
C[C@]12CC[C@H]3C(CCC4(O)CC(O)CC[C@]34C=O)C1=CC[C@H]2c1ccc(=O)oc1 (stereo partly specified) | 5.8µM* | 7.1µM* | 23µM* | i | 13µM* | ?
CC(C)c1cccc(C(C)C)c1OCCn1ccnc1 | -13% | 1% | i | 23µM* | -1% | -16%
N#Cc1cc2c(nc1SCC(=O)Nc1cccc(F)c1)C1CCN2CC1 | · | -36% | ? | 10µM* | · | ?
COc1ccc(NC(=O)C(Cc2ccccc2)NS(=O)(=O)c2ccc3c(c2)oc(=O)n3C)c(OC)c1 (stereo unspecified) | · | 1% | i | i | · | 0%
Cc1ccc(C)c(S(=O)(=O)c2nnn3c2nc(N2CCN(C)CC2)c2sccc23)c1 | · | -16% | i | i | · | ?
COc1ccc(-c2cc(-c3ccccc3)[n+](C)c(-c3ccccc3)c2)cc1 | 15µM* | -13% | 3.3µM* | i | ? | ?
